Screening data from PubChem.
ADAM17 inh – ADAM17 inhibitors, primary screen, biochemical, QFRET | Disintegrin and metalloproteinase domain-containing protein 17 (Homo sapiens), P78536 | recombinant ADAM17, EDANS/DABCYL FRET peptide cleavage | inhibition, % at 6.95 µM | 370,000 tested, 0.83% active | AID 720648, 2013;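 active means inhibition above the mean of compounds lying between control limits plus 3 SD, set per campaign, cut at about 8.5% in these data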;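 further: 0% = DMSO-only wells as the low control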
ADAM10 inh – human ADAM10 inhibitors, primary screen, biochemical, QFRET, HTS; Disintegrin and metalloproteinase domain-containing protein 10 (Homo sapiens), O14672; 370,000 tested, 0.62% active; AID 720582, 2013; inhibition, % at 7 µM; recombinant ADAM10, EDANS/DABCYL FRET peptide cleavage, 3 h;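 active means inhibition above a per-campaign cutoff equal to the mean of compounds falling between control-based bounds plus 3 SD, cut at about 20% in these data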;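 further: 0% = DMSO wells while the 100% control is not disclosed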
HGIII-sPLA2 inh – human group III sPLA2 inhibitors, primary screen, biochemical, QFRET, BODIPY PC-A2 liposome substrate; QFRET BODIPY PC-A2 liposome hydrolysis, fluorescence; inhibition, % at 12.2 µM; 370,000 tested, 0.56% active;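 active means inhibition above mean plus 3 SD of compounds lying within the high and low control bounds, cut at about 19% in these data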;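 further: 0% = median of test compound wells and 100% = no enzyme DMSO wells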
PLC-gamma1 inh – PLC-gamma1 enzyme inhibitors, primary screen, biochemical, fluorescence, purified enzyme; AID 720700, 2013; inhibition, % at 12.2 µM; 1-phosphatidylinositol 4,5-bisphosphate phosphodiesterase gamma-1 (Homo sapiens), P19174; fluorogenic substrate; 370,000 tested, 0.84% active; in the data active means inhibition above about 9.5%
proKLK7 act – proKLK7 zymogen activators, primary screen, biochemical, fluorescence intensity; activation, % at 7 µM; 370,000 tested, 0.9% active; AID 652039, 2013; Kallikrein-7 (Homo sapiens), P49862; purified proKLK7, EDANS-DABCYL substrate fluorescence; 100% is mature enzyme control, 0% vehicle;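 active means activation above the mean of all tested compounds plus 3 SD, computed per campaign excluding outliers beyond control limits, cut at about 13% in these data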
PLCb3 inh – human PLC-beta3 inhibitors, primary screen, biochemical, fluorescence; Purified PLC-beta3, fluorogenic substrate; inhibition, % at 12.2 µM; 370,000 tested, 0.18% active; AID 720704, 2013; in the data active means inhibition above about 11%;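 further: 0% = median of compound wells on plate and 100% = full blocker control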
proKLK7 act conf – proKLK7 zymogen activators, confirmation, biochemical, fluorescence intensity, triplicate; AID 686949, 2013; activation, % at 7 µM; shares compounds with proKLK7 act; purified proKLK7, EDANS-DABCYL substrate fluorescence; scaled: vehicle 0, mature enzyme 100; 3,200 tested, 68% active;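 active means activation, as change over the incubation, above the mean of all tested compounds plus 3 SD, cut at about 13% in these data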
EDANS-DABCYL int – EDANS-DABCYL substrate optical interference, artefact control for kallikrein-7 zymogen activator project, biochemical, fluorescence intensity, high throughput; activation, % at 7 µM; AID 686952, 2013; no enzyme, 4 h; solvent 0%, active enzyme control 100%; shares compounds with proKLK7 act; 3,200 tested, 80% active;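 active means activation above the all-compound mean plus 3 SD, ignoring values outside control-based bounds, cut at about 4.8% in these data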;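 further: value is the 4 h activation minus the activation read at time zero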
K7 EDANS ctr – counter-screen for kallikrein-7 activators: EDANS-DABCYL interference, dose response; 250 tested, 20% active; EDANS-DABCYL peptide fluorescence interference, no enzyme; shares compounds with proKLK7 act; EC50, µM;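 active means compounds that raise the fluorescence signal in this interference counterscreen, with EC50 at or below 10 µM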;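 further: intact quenched peptide substrate alone read at 355 nm excitation and 520 nm emission; signal is fluorescence gain from T0 to T4 after four hours at room temperature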
* hit, by the source's call; i = inactive; . = no result given. This is a sample that favours compounds with a hit; in the whole collection about 3.4% have one here.

SMILES	ADAM17 inh	ADAM10 inh	HGIII-sPLA2 inh	PLC-gamma1 inh	proKLK7 act	PLCb3 inh	proKLK7 act conf	EDANS-DABCYL int	others
Cc1oc2cc(O)ccc2c(=O)c1N1C(=O)c2ccccc2C1=O	-261.1	i	9.6	-206.7	343.8*	-291.1	297.5*	301.0*
CN(C(=O)c1cc2c(=O)n3ccccc3nc2n1C)C1CCCCC1	i	i	4.5	i	68.8*	i	73.6*	80.6*
CC/C(=N/NC(=O)c1ccccc1)c1ccc(OCCN2CCOCC2)cc1	-3.1	-3.9	5.3	0.7	-0.5	-0.4	.	.
CCOC(=O)c1c(SCC(=O)Nc2nccs2)nc(C)c(C)c1C	-22.3	-48.7	8.3	-332.6	79.0*	-339.4	60.7*	57.9*
Cc1ccc(-c2cc(C(=O)NN=Cc3cccc(Oc4ccccc4)c3)[nH]n2)cc1C	6.5	13.2	-12.2	2.4	0.3	3.9	.	.
Cc1cc(C)n(CC2CC(=O)N(c3ccc(Cl)cc3)C2=O)n1 (stereo not given)	-0.8	2.9	-0.8	5.3	0.3	-4.8	.	.
Cc1ccc(NC(=O)COC(=O)c2nn(C)cc2Cl)cc1	0.2	8.6	-1.5	3.7	-0.6	-3.8	.	.
COC(=O)c1cc(-c2c(C)oc3cc(O)ccc3c2=O)c(C)o1	-296.4	i	-2.3	-465.7	-12.2	i	.	.
N#Cc1ccccc1Sc1ccccc1C(=O)Nc1ccc2ccccc2c1	8.6*	17.1	-18.1	-1.8	-4.9	-1.4	.	.
Cc1c(C)c2c(OCC(=O)N[C@@H](C)C(=O)O)cc3c(c2oc1=O)CCC(C)(C)O3	i	i	5.0	i	30.7*	i	72.0*	68.6*
Cc1cc(C)c(C(=O)COC(=O)[C@H](C)Nc2ccc(C(F)(F)F)cc2[N+](=O)[O-])c(C)c1	-1.1	4.7	4.7	1.9	0.0	1.3	.	.
CCC(C)[C@H](NC(=O)Nc1ccc2c(c1)OCCO2)C(=O)OC (stereo not given in full)	0.1	6.9	0.3	0.0	-0.3	-2.9	.	.
CCCCCCn1c(=O)[nH]c2nc3cc(N)ccc3nc2c1=O	1.9	-5.8	-130.1	i	14.1*	i	18.5*	19.8*
CCC(C)NC(=O)c1cc2c(=O)n3cccc(C)c3nc2s1 (stereo not given)	i	i	-2.3	-484.7	20.2*	i	18.2*	-2.9	K7 EDANS ctr=>69.6
CCN(CC)C(=O)c1cc2c(=O)n3cccc(C)c3nc2s1	i	i	18.6	i	20.4*	i	12.9*	15.3*
CCOC(=O)Cn1c(=NC(=O)c2cc(-c3cccs3)nc3ccccc23)sc2cc(S(N)(=O)=O)ccc21	-23.4	-72.7	-7.2	-282.5	171.5*	-291.4	-1.9	-15.1
O=C(NC1CCC1)c1ccc(C#Cc2cccc(F)c2)cn1	-1.7	-15.5	1.5	0.7	0.6	-3.4	.	.
COC(=O)[C@H](CC(C)C)NC(=O)Nc1ccc(F)cc1	1.8	5.3	3.5	-0.4	0.2	0.3	.	.
N#Cc1c(-c2cccnc2)c2c([nH]c1=O)-c1ccccc1OC2	i	i	10.6	i	72.5*	i	66.0*	70.8*
COc1ccc(Cl)cc1Cn1c(C)c(C(=O)NCc2cccc(Cl)c2)sc1=O	10.3*	14.2	-12.5	1.5	-0.2	-0.7	.	.
COc1ccc2c(c1)c1ncn(CC3CCCO3)c(=O)c1n2C (stereo not given)	i	i	14.5	-445.9	12.8*	-425.4	3.0	3.5
CC1CCCCC1NC(=O)c1cc2c(=O)n3ccccc3nc2n1C (stereo not given)	i	i	9.3	i	41.5*	i	6.1	3.8
COC(=O)[C@]12C=CCN1[C@H](c1ccc(OC)c(OC)c1)c1c(c3ccccc3n1S(=O)(=O)c1ccc(C)cc1)C2	-8.1	-24.2	-1.1	-72.6	-1.1	-93.8	.	.
O=C(CC(CC(=O)c1ccccc1)c1ccccc1)c1ccccc1	1.6	1.6	-4.7	-0.6	0.1	-2.0	.	.
COc1cc2c(cc1OC)CN(CC(O)c1ccccc1)CC2 (stereo not given)	-308.3	i	0.9	i	96.2*	i	56.4*	74.2*
SMILES	ADAM17 inh	ADAM10 inh	HGIII-sPLA2 inh	PLC-gamma1 inh	proKLK7 act	PLCb3 inh	proKLK7 act conf	EDANS-DABCYL int	others
Cc1ccc(C2Nc3ccccc3C(=O)N2CCCN2CCOCC2)cc1 (stereo not given)	-241.3	i	-3.3	-260.5	23.5*	-364.6	1.4	1.6
COC(=O)[C@]12C[C@H](CC(=O)NCCC(C)C)C(=O)N(Cc3ccc(Cl)cc3Cl)C1=C[C@H](C(C)C)O[C@@H]2C1CC1	-0.3	7.9	-1.4	3.2	-0.1	4.7	.	.
CC1=CC(c2ccccc2)n2nc(N3C(=O)CCC3=O)nc2N1 (stereo not given)	-485.2	i	4.5	-370.5	76.0*	-451.4	112.4*	142.2*
CCCCCCN1C=C/C(=C\C=C(C#N)C#N)c2ccccc21	-1.2	-0.6	2.4	0.4	-0.3	0.4	.	.
CCOC(=O)[C@]12CCCC=C1N(Cc1ccc(OC)cc1)C(=O)[C@@H]2CC(=O)NCCc1ccccc1OC	2.0	6.3	-12.9	-0.3	9.1	1.8	.	.
COc1ccc(-n2c(O)c(/C=N/NS(=O)(=O)c3ccc(C)c([N+](=O)[O-])c3)c3ccccc3c2=O)cc1OC	-5.0	-45.2	10.6	-24.7	15.1*	-37.4	40.8*	43.6*
Cc1ccc(-c2cn3nc(C)c(C)nc3n2)cc1	i	i	-2.5	i	54.9*	i	58.9*	55.8*
COC(=O)C1=C(C)N(CCCC(=O)O)C(=O)NC1c1cc2c(cc1[N+](=O)[O-])OCO2 (stereo not given)	-25.6	-86.1	-3.4	-61.5	13.2*	-105.5	13.1*	14.2*
OCc1ccc(-c2cncc3nccn23)cc1	i	i	9.7	-246.1	22.6*	-328.1	26.8*	26.9*
CC(C)C[C@H]1COc2cc(Br)ccc2S(=O)(=O)N1Cc1cn(Cc2ccc(Cl)cc2)nn1	-3.5	-1.9	-3.5	2.1	0.4	-0.1	.	.
